The source of these data is PubChem BioAssay AID1745847 (National Center for Advancing Translational Sciences (NCATS), 2022).

Several values for one entry are separate records, joined by “and”; a condition that tells them apart may be missing. Equal entries are not always repeated. The whole screen tested about 2,100 compounds, of which about 670 (32%) were called active. Not shown: some 50% with an inconclusive outcome. Some of the results follow. Unmarked numbers belong to inactive results. Calls follow the shape of the dose curve; as a rule, active = well fitted inhibition curve with a large enough effect; inconclusive = small, poorly fitted or top-dose-only effect; inactive = no such curve, though single readings can be large or run the other way.
% is scaled to controls: 0 for no effect and ±100 for the full control effect; potency is read from the fitted curve at half-maximal effect.

The assay can be described thus: CMV-Luciferase Counterscreen for Inhibitors of ATXN expression. Also: nearly all actives have a fitted effect of over 55% in size. To be noted: HEK-293 CMV-luciferase reporter, luminescence, 24 h; series mostly up to 57.5 µM; activity change, negative = inhibition: at the top concentration. On the technique in general: Counterscreens check selectivity or assay interference.
Consider `CC1(C)Cc2ccccc2C2=NNC(=O)C2=N1`, for which the Potency is 25.1 µM (active).

With `O=C(COc1nsnc1N1CCOCC1)N/N=C/c1ccccc1O`, the Potency is 11.2 µM (active).

Turning to `OCCNc1c2ccccc2nc2c(F)c(F)c(F)c(F)c12`, the Potency was 7.94 µM (active).

With `O=C(Nc1nc(-c2ccccn2)cs1)c1ccccc1-n1cnnn1`, the Potency is 3.55 µM (active).

With `CCC(=O)OC1(C(C)=O)CCC2C3CCC4=CC(=O)CCC4(C)C3CCC21C` (configuration not stated), the “activity change, negative = inhibition” value is -21.7%.

`CCCC(=O)NC(c1ccccc1)c1ccc2cccnc2c1O` (configuration not stated): the Potency is 2.24 µM (active).

In the case of `Cc1cc(C)c(O)c(CN(C)Cc2cc(Cl)cc(Cl)c2O)c1`, the Potency is 10 µM (active).

For `Cc1cc(Nc2cccc([N+](=O)[O-])c2)n2c(nc3ccccc32)c1C#N`, the Potency was 1.26 µM (active).

Turning to `O=c1c2c(nc3c(-c4ccc(Cl)cc4)c[nH]n13)CCCC2`, the Potency is 0.891 µM (active).

On to `Oc1c(C(c2ccccn2)N2CCCCC2)cc(Cl)c2cccnc12` (configuration not stated), for which the “activity change, negative = inhibition” value is -10.9%.

Take `N#CCc1nc2ccccc2c(=O)[nH]1`: the “activity change, negative = inhibition” value is -6.07%.

Consider `Cc1cc2c(N=O)c(NO)ccc2[nH]1`, for which the Potency is 10 µM (active).

For `CC(=O)N1c2ccc(S(=O)(=O)N3CCC(C(=O)Nc4cccc(C(F)(F)F)c4)CC3)cc2CC1C` (configuration not stated), the Potency was 8.91 µM (active).

For `O=c1c2ccccc2sc2c(CO)ccc(NCCN3CCCCC3)c12`, the Potency is 22.4 µM (active).

In the case of `O=C(CCCOc1ccc(Cl)cc1Cl)N/N=C/c1ccccc1O`, the Potency is 2.51 µM (active).

In the case of `CN(CC(=O)Nc1ccc(Cl)c(C(F)(F)F)c1)C(=O)c1cccnc1Sc1ccccc1`, the “activity change, negative = inhibition” value is -21.5%.

On to `C[n+]1c2cc(N)ccc2cc2ccc(N)cc21`, for which the Potency is 8.91 µM (active) and 3.55 µM (active).

With `CCC(=O)NC(c1cc(Cl)c2cccnc2c1O)C(C)C` (configuration not stated), the Potency was 3.98 µM (active).

As for `COc1cccc(/C=N/NC(=O)Cn2nc(C)c([N+](=O)[O-])c2C)c1O`, the Potency is 8.91 µM (active).

As to `CCCCNCCCOc1cccc(Cl)c1Cl`, the “activity change, negative = inhibition” value is -18.4%.

For the compound `CCn1c2ccccc2c2cc(/C=N/NC(=O)c3ccc(O)cc3)ccc21`, the “activity change, negative = inhibition” value was -11.8%.

For `Cc1cc(C(=O)N/N=C/c2cc(Br)cc(Br)c2OC(=O)c2cccc(F)c2)n[nH]1`, the Potency was 4.47 µM (active).

As to `O=C(CN1CCOCC1)N/N=C/c1c(O)ccc2ccccc12`, the Potency was 8.91 µM (active).

Take `O=c1c(Cc2ccccc2)c(O)nc2n1CCS2`: the “activity change, negative = inhibition” value is -22.8%.

On to `O=C(N/N=C/c1sc(N2CCOCC2)nc1-c1ccccc1)c1ccccc1O`, for which the Potency is 12.6 µM (active).

For the compound `COc1cccc(/C=N/NC(=O)CSc2ccccc2C)c1O`, the Potency was 7.08 µM (active).

On to `CCCCC(=O)N(CCOC)c1nnc(-c2ccccc2C)s1`, for which the “activity change, negative = inhibition” value is -14.2%.

With `COc1ccc(CNc2ncnc3c2[nH]c2ccccc23)cc1`, the Potency was 2.82 µM (active).

`COc1cccc2c1C(=O)C=C(C)C2=O`: the Potency was 22.4 µM (active).

Turning to `C=CCc1cccc(/C=N/NC(=O)CCC(=O)Nc2ccc(C)cc2)c1O`, the Potency was 8.91 µM (active).

As to `Cc1cccc2sc(NNC(=O)c3ccc(S(=O)(=O)N4CCCC(C)C4)cc3)nc12` (configuration not stated), the Potency was 4.47 µM (active).

As to `CCOC(=O)Oc1c(OC)cc(C(=O)O[C@@H]2C[C@@H]3CN4CCc5c([nH]c6cc(OC)ccc56)[C@H]4C[C@@H]3[C@H](C(=O)OC)[C@H]2OC)cc1OC`, the Potency was 28.2 µM (active).

Turning to `Cc1ccccc1C(=O)N/N=C/c1ccc([N+](=O)[O-])s1`, the Potency was 11.2 µM (active).

As for `COc1cc2c(O)c3c(c(-c4ccc5c(c4)OCO5)c2cc1OC)C(=O)OC3`, the activity change, negative = inhibition was 16.4% [at 11.4 µM].

`CCC1(O)C(=O)OCc2c1cc1n(c2=O)Cc2cc3cc(O)ccc3nc2-1` (configuration not stated): the Potency was 0.891 µM (active).

On to `COc1ccccc1-c1cc2nc(-c3ccccc3)cc(N3CCN(C(=O)c4ccoc4)CC3)n2n1`, for which the Potency is 7.94 µM (active).

Regarding `Cc1cc(C)c2c(N)c3cccc(C)c3nc2n1`, the Potency was 10 µM (active).

With `Cc1ccc(/C=C2\SC(=S)N(CCCC(=O)NC3CCCC3)C2=O)cc1`, the Potency was 2.51 µM (active).

As to `COC(=O)C(Cc1ccc(O)cc1)NC(=O)C(C)Oc1ccccc1` (configuration not stated), the “activity change, negative = inhibition” value was -13.3%.

Consider `CO[C@@]12[C@@H]3N[C@@H]3CN1C1=C(C(=O)C(N)=C(C)C1=O)[C@@H]2COC(N)=O`, for which the activity change, negative = inhibition was 10.2% [at 11.4 µM].

Turning to `CCc1ccc(-c2nc(CS(=O)CC(=O)NCc3ccco3)c(C)o2)cc1` (configuration not stated), the Potency is 0.501 µM (active).

As for `Cc1cc(Br)c(OCc2ccc(C(=O)N/N=C3\CC4CC=CC34)cc2)c(Br)c1` (configuration not stated), the Potency is 28.2 µM (active).

`O=C(C1CCC(CNS(=O)(=O)c2cccs2)CC1)N1CCN(c2ccc(F)cc2)CC1` (configuration not stated): the Potency is 4.47 µM (active).

Consider `CCCC/C(C)=N/NC(=O)c1cn(-c2ccccc2)nc1-c1ccccc1`, for which the activity change, negative = inhibition is -28.6% [at 11.4 µM].

For `Cc1cccc2sc(N(CCCN(C)C)C(=O)c3ccco3)nc12`, the “activity change, negative = inhibition” value was 6.04%.

For the compound `O=C(CCc1ccccc1)N/N=C/c1cc(Br)ccc1O`, the Potency was 0.891 µM (active).

For the compound `Cc1ccccc1C(=O)N1CCN(c2ccc(NC(=O)c3ccco3)cc2Cl)CC1`, the Potency was 12.6 µM (active).

`COC(=O)c1cc(NC(=O)c2cc(-c3ccc(C(F)(F)F)cc3)oc2C(F)(F)F)ccc1N1CCOCC1`: the Potency is 22.4 µM (active).

Consider `Cc1sc2cc3c(c(C(=O)c4ccccc4)[n+]2c1C)-c1cccc2cccc-3c12`, for which the Potency was 3.16 µM (active).

For `O=C(c1cccc(Cl)c1)c1nn(-c2ccccc2)c(=O)cc1C(F)(F)F`, the Potency is 25.1 µM (active).

Take `COc1ccc(/C(N)=N/OC(=O)N2CCOCC2)cc1`: the activity change, negative = inhibition was 20.7% [at 11.4 µM].

For the compound `COc1cc2cc(C(=O)NC(C)c3cccc4ccccc34)c(N)nc2cc1OC` (configuration not stated), the activity change, negative = inhibition was -29.5% [at 11.4 µM].

In the case of `CCN1CCN(c2ccc(S(=O)(=O)N3CCCCC3)cc2NC(=O)c2ccc([N+](=O)[O-])s2)CC1`, the Potency is 3.16 µM (active).

As to `COc1cccc2c1C1COC3C4CC(C(=O)O)C(C(C2)N13)N4C` (configuration not stated), the Potency was 12.6 µM (active).

For the compound `CC(=O)NC(c1ccco1)c1ccc2cccnc2c1O` (configuration not stated), the Potency was 1.58 µM (active).

For `Cc1ccc2nc(N(CCCN(C)C)C(=O)c3ccc(S(=O)(=O)N4CCCCCC4)cc3)sc2c1`, the activity change, negative = inhibition is -18.5% [at 11.4 µM].

For the compound `Cc1csc(NC(=O)COCC(=O)O)c1-c1nc2ccccc2s1`, the “activity change, negative = inhibition” value was -1.27%.

For `COc1ccc(/C=N/NC(=O)c2nc(-c3ccccc3)n(-c3ccccc3)n2)c(O)c1`, the Potency was 8.91 µM (active).

`O=S(=O)([N-]c1nc2ccccc2nc1-[n+]1ccc(Cc2ccccc2)cc1)c1ccc(Br)s1`: the Potency was 14.1 µM (active).

On to `Cc1cccc(/C=N/NC(=O)c2cccc(Cl)c2)n1`, for which the activity change, negative = inhibition was -14.3% [at 11.4 µM].

Regarding `C(=NN1CCCCCC1)c1ccc2ccccc2n1`, the Potency is 15.8 µM (active).

On to `CN(C)CCCN(C(=O)c1ccc(S(=O)(=O)N(C)Cc2ccccc2)cc1)c1nc2c(F)cccc2s1`, for which the “activity change, negative = inhibition” value is -26.4%.

Regarding `Cc1ccc(OCCCC(=O)NNC(=O)c2ccccn2)cc1`, the Potency was 11.2 µM (active).

For `CN(CC(=O)NCc1ccc(F)cc1)CC(=O)Nc1ccc(Cl)c(C(F)(F)F)c1`, the Potency was 17.8 µM (active).

For `O=C(CCN1CCN(c2ccccc2)CC1)N/N=C/c1ccccc1O`, the Potency was 0.501 µM (active).

For the compound `Cc1c(C(=O)N/N=C/c2c(O)ccc3ccccc23)nnn1-c1nonc1N`, the Potency was 0.282 µM (active).

`O=C(N/N=C/c1ccc(O)cc1O)c1ccc(NC(=O)C2CCCCC2)cc1`: the Potency was 12.6 µM (active).

Consider `COc1ccccc1N1C(=O)N(C(C)=O)C2C1Nc1ccccc1N2C` (configuration not stated), for which the “activity change, negative = inhibition” value is -19.7%.

Turning to `O=C1/C(=C/c2ccncc2)CCC/C1=C\c1ccncc1`, the Potency was 8.91 µM (active).

As to `CCN(CC)c1ccc(/C=N/NC(=O)Cc2cccs2)c(O)c1`, the Potency is 2.82 µM (active).

For the compound `O=C(Cc1ccccc1)N/N=C/c1cc(Br)cc(Br)c1O`, the Potency was 2.51 µM (active).

On to `CCCCN(C(=O)c1cccc2c(=O)c(C)c(-c3ccccc3)oc12)c1ccccc1`, for which the Potency was 12.6 µM (active).

For `Fc1ccc2[nH]c3c(N4CCSCC4)ncnc3c2c1`, the Potency was 3.16 µM (active).

On to `CCOC(=O)C1CCN(C(=O)c2c(C)oc3c2C(=O)c2ccccc2C3=O)CC1`, for which the Potency is 12.6 µM (active).

In the case of `c1cc2c(cc1-c1cnc3n1CCC3)OCCO2`, the “activity change, negative = inhibition” value was 59.6%.

As to `O=C(O)CSc1cc(NS(=O)(=O)c2cccc([N+](=O)[O-])c2)c2ccccc2c1O`, the Potency is 3.55 µM (active).

As to `COc1cc(Nc2ncc3c(n2)CCN(C(=O)Nc2ccc(C(C)C)cc2)C3)cc(OC)c1OC`, the activity change, negative = inhibition is -3.4% [at 11.4 µM].

With `Cc1cc(C)cc(NS(=O)(=O)c2ccc3c(c2)c(=O)n(C)c(=O)n3C)c1`, the Potency is 11.2 µM (active).

Consider `O=c1c2c(-c3ccccc3)csc2nc2c3ccccc3c(NCCN3CCOCC3)nn12`, for which the activity change, negative = inhibition is -12% [at 11.4 µM].

As for `CC(=O)N(C1=C(Cl)C(=O)c2ccccc2C1=O)C1CCCCC1`, the Potency was 12.6 µM (active).

On to `COc1cc(C(=O)O/N=C(\N)Cc2ccc([N+](=O)[O-])cc2)cc(OC)c1OC`, for which the activity change, negative = inhibition is -6.35% [at 11.4 µM].

Regarding `Cn1c(NCCN2CCCC2)nc2cc(-c3ccsc3)sc2c1=O`, the “activity change, negative = inhibition” value was -18.1%.

As to `CC(C)(C)c1ccc(Oc2ccc(N)cc2)cc1`, the Potency was 3.98 µM (active).

In the case of `CCN(CC)c1cc(C)c2cc(NC(=O)c3ccccc3OC)ccc2n1`, the “activity change, negative = inhibition” value was -29.6%.

Regarding `Cc1ccc(NC(=O)/C=C/c2ccc(S(=O)(=O)N3CCOCC3)cc2)cc1S(=O)(=O)N(C)C`, the Potency was 2.51 µM (active).

Consider `COc1ccc2oc(/C=C/N(C)C)c(C(=O)c3ccc(Cl)cc3)c2c1`, for which the Potency was 12.6 µM (active).

Turning to `O=C(N/N=C/c1c(O)ccc2ccccc12)c1ccc(CO)nc1`, the Potency is 8.91 µM (active).

Regarding `COC(=O)c1c(NC(=O)/C=C/C(=O)O)sc(C)c1-c1ccc(C(C)C)cc1`, the Potency is 14.1 µM (active).

As for `COc1cc(C)c(C(=O)CC(=O)c2c(C)cc(OC)cc2C)c(C)c1`, the activity change, negative = inhibition is -13.8% [at 11.4 µM].

Consider `COc1cc(NC(=O)c2cc(-c3ccccc3)nc3c2cnn3C(C)C)cc(OC)c1OC`, for which the Potency was 3.16 µM (active).

On to `Cc1cc(Cl)c(C(=O)Nc2cccc(C(F)(F)F)c2)c(C)n1`, for which the Potency is 17.8 µM (active).

`O=C(N/N=C/c1ccc(O)cc1O)c1ccncc1`: the Potency was 3.98 µM (active).
